# Measured values published in article PMC7862700, “An all-to-all approach to the identification of sequence-specific readers for epigenetic DNA modifications on cytosine”.
# How the values were obtained:
# Test in all cases: DAPPL (digital affinity profiling via proximity ligation, sequencing); 10 mM Tris-HCl pH 7.5, 50 mM NaCl, 1 mM DTT, 4% glycerol, room temperature, 30 min; GST-TFs on glutathione beads, 16-mer random dsDNA library, 0.1% formaldehyde crosslink after washing; high values mean tight binding
# FEV = biological target: T1, FEV (Homo sapiens, UniProt Q99581 1-238); details: protein: recombinant; tags: N-terminal GST; dsDNA, one strand shown
# T1 sequence: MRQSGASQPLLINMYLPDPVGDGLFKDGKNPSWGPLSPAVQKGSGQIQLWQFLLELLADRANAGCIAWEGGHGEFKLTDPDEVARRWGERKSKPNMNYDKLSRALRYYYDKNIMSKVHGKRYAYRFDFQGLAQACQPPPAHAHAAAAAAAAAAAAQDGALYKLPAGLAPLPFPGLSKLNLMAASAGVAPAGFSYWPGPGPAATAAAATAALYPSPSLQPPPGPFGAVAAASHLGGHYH
# Method in brief: (§1)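 Human transcription factors carrying a GST fusion were produced in yeast, bound to glutathione beads, tagged with DNA barcodes and pooled together with a tag-only sample. Each pool was held with 200 nmole of a random double-stranded 16-mer DNA library in Tris/NaCl/DTT/glycerol buffer for 30 min at room temperature, then washed, crosslinked in 0.1% formaldehyde, proximity-ligated with BsaI/T4 ligase (1 h, 37 °C), PCR-amplified and sequenced on an Illumina NextSeq500. Binding signal is the read frequency of each hexamer for a given factor divided by its frequency in the tag-only sample.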
# ETV5 = ETV5 (Homo sapiens, UniProt P41161 1-510); details: protein: recombinant; tags: N-terminal GST; dsDNA, one strand shown
# Method in brief: as §1
# HSF1 = HSF1 (Homo sapiens, UniProt Q00613 1-529); details: protein: recombinant; tags: N-terminal GST; chain copies: 3; dsDNA, one strand shown
# Method in brief: as §1
# SPIC = biological target: T2, SPIC (Homo sapiens, UniProt Q8N5J4 1-248); details: protein: recombinant; tags: N-terminal GST; dsDNA, one strand shown
# T2 sequence: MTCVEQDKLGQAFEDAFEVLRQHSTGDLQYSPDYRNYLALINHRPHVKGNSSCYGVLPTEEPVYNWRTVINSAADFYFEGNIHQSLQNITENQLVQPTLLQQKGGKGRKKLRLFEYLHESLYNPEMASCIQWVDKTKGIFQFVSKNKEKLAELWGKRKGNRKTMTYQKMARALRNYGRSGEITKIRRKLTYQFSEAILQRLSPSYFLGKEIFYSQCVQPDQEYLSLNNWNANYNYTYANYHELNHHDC
# Method in brief: as §1
# ELF4 = ELF4 (Homo sapiens, UniProt Q99607 1-663); details: protein: recombinant; tags: N-terminal GST; dsDNA, one strand shown
# Method in brief: as §1
# ELK4 = biological target: T3, ELK4 (Homo sapiens, UniProt P28324-2 1-405); details: protein: recombinant; tags: N-terminal GST; dsDNA, one strand shown
# T3 sequence: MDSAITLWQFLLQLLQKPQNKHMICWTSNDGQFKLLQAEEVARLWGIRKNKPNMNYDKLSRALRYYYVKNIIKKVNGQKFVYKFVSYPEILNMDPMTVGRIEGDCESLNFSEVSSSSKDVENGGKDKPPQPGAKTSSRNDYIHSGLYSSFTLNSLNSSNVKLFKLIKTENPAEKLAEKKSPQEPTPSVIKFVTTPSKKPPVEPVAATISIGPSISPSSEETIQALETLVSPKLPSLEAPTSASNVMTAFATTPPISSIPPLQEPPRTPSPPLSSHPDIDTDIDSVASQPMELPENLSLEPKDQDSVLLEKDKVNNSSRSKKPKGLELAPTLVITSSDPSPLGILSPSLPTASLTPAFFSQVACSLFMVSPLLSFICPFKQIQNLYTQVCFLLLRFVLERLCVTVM
# Method in brief: as §1
# ETV2 = biological target: T4, ETV2 (Homo sapiens, UniProt O00321 1-342); details: protein: recombinant; tags: N-terminal GST; dsDNA, one strand shown
# T4 sequence: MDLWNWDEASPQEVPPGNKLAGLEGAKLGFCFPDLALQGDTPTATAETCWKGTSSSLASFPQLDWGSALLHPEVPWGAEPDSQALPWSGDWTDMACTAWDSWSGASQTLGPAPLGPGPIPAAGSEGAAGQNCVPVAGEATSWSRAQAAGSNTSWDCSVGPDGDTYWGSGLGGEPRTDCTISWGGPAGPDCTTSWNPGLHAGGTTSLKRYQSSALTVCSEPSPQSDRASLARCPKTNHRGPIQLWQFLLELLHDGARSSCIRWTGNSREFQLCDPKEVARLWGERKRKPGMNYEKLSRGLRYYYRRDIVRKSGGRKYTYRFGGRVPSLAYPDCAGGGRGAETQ
# Method in brief: as §1
# ELF3 = biological target: T5, ELF3 (Homo sapiens, UniProt P78545 1-371); details: protein: recombinant; tags: N-terminal GST; dsDNA, one strand shown
# T5 sequence: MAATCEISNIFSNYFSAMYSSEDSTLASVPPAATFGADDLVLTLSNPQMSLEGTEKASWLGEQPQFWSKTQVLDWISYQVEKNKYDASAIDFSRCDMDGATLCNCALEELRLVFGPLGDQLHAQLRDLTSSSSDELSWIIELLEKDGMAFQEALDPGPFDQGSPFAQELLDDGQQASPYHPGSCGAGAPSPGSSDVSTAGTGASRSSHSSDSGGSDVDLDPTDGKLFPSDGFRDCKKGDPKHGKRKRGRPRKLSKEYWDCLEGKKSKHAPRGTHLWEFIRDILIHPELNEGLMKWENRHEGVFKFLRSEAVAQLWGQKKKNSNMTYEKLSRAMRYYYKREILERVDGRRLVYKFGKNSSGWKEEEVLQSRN
# Method in brief: as §1
# CRX = CRX (Homo sapiens, UniProt O43186 1-299); details: protein: recombinant; tags: N-terminal GST; dsDNA, one strand shown
# Method in brief: as §1
# ETV1 = ETV1 (Homo sapiens, UniProt P50549 1-477); details: protein: recombinant; tags: N-terminal GST; dsDNA, one strand shown
# Method in brief: as §1
# ERF = biological target: T6, ERF (Homo sapiens, UniProt P50548 1-548); details: protein: recombinant; tags: N-terminal GST; dsDNA, one strand shown
# T6 sequence: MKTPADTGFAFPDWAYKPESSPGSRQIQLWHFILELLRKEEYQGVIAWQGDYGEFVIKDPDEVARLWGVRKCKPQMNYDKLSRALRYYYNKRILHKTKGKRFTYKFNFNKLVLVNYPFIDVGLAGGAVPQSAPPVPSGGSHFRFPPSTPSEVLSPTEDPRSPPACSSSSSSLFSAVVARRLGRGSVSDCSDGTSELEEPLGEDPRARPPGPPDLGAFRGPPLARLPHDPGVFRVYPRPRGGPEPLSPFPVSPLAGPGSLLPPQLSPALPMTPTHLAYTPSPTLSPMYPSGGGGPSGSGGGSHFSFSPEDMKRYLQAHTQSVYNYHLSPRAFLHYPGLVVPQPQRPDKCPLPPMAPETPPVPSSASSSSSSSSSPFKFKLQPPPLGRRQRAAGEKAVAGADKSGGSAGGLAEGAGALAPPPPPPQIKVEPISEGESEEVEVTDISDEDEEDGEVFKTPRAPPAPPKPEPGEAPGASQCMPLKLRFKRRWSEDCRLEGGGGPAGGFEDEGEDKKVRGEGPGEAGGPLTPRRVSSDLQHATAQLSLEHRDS
# Method in brief: as §1
# ETV3L = biological target: T7, ETV3L (Homo sapiens, UniProt Q6ZN32 1-361); details: protein: recombinant; tags: N-terminal GST; dsDNA, one strand shown
# T7 sequence: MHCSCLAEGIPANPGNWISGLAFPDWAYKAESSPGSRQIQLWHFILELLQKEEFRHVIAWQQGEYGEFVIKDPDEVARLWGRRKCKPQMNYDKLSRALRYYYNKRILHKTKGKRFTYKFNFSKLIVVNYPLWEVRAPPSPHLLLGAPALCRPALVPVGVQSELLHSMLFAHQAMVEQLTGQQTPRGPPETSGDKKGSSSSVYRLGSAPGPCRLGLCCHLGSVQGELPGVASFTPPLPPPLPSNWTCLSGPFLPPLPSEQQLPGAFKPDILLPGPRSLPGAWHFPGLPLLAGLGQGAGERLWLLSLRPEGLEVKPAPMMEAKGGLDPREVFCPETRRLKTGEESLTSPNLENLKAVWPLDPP
# Method in brief: as §1
# ETS2 = biological target: T8, ETS2 (Homo sapiens, UniProt P15036 1-469); details: protein: recombinant; tags: N-terminal GST; dsDNA, one strand shown
# T8 sequence: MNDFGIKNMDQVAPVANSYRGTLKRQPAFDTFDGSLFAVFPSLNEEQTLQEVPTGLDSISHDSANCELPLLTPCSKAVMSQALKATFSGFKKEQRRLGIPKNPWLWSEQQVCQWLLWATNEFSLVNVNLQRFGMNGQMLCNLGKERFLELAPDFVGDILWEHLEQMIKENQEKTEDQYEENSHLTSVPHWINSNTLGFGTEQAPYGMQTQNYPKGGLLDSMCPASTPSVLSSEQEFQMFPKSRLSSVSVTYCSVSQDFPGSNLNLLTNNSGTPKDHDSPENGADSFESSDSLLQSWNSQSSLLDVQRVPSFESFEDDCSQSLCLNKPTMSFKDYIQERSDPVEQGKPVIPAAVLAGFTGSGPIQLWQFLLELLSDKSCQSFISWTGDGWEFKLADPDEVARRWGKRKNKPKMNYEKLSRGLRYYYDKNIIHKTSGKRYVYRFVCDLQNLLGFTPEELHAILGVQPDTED
# Method in brief: as §1
# SPDEF = biological target: T9, SPDEF (Homo sapiens, UniProt O95238 1-335); details: protein: recombinant; tags: N-terminal GST; dsDNA, one strand shown
# T9 sequence: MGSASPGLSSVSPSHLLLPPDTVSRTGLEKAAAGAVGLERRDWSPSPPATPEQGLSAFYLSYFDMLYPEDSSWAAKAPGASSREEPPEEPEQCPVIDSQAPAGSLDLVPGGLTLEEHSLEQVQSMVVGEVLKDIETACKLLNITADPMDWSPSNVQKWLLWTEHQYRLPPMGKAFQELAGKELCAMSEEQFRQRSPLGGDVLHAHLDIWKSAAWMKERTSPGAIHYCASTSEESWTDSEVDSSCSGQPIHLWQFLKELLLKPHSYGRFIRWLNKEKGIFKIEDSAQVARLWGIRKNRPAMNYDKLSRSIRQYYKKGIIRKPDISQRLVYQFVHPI
# Method in brief: as §1
# ETV7 = biological target: T10, ETV7 (Homo sapiens, UniProt Q9Y603 1-341); details: protein: recombinant; tags: N-terminal GST; dsDNA, one strand shown
# T10 sequence: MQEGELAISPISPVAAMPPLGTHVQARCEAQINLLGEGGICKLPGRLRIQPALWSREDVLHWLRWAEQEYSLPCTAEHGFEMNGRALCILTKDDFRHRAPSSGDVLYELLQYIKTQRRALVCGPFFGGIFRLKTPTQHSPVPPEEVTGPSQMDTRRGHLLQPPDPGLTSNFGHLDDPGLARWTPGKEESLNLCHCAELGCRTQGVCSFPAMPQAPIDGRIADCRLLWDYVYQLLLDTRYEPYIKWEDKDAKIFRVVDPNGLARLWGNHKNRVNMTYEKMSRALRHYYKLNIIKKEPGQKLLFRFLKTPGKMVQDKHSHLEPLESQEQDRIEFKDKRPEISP
# Method in brief: as §1
# ELF5 = biological target: T11, ELF5 (Homo sapiens, UniProt Q9UKW6-2 1-255); details: protein: recombinant; tags: N-terminal GST; dsDNA, one strand shown
# T11 sequence: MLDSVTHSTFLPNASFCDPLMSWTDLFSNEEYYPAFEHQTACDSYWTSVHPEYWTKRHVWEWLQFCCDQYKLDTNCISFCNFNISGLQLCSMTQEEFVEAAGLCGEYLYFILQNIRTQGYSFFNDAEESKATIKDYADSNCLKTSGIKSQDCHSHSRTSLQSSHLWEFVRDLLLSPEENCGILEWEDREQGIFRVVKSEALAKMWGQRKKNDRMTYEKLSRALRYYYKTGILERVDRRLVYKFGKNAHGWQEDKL
# Method in brief: as §1
# ETV3 = biological target: T12, ETV3 (Homo sapiens, UniProt P41162-2 1-143); details: protein: recombinant; tags: N-terminal GST; dsDNA, one strand shown
# T12 sequence: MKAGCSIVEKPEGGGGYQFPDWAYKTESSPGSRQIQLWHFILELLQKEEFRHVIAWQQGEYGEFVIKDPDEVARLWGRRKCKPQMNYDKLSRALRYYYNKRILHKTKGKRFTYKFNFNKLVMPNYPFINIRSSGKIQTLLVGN
# Method in brief: as §1
# ETV6 = ETV6 (Homo sapiens, UniProt P41212 1-452); details: protein: recombinant; tags: N-terminal GST; dsDNA, one strand shown
# Method in brief: as §1
# Chain of ETV6 (P41212 whole entry): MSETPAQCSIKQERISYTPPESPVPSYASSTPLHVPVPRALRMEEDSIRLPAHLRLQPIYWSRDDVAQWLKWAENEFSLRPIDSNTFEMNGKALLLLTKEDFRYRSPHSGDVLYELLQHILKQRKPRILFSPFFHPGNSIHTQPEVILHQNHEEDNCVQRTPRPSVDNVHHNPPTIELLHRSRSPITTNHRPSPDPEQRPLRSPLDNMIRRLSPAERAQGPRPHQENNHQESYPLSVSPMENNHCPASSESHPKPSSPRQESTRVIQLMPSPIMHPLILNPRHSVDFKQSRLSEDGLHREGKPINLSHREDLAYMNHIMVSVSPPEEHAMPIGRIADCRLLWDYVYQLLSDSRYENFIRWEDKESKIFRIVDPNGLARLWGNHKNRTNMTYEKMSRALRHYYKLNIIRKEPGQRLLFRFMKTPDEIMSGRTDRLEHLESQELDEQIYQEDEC
# Chain of ELF4 (Q99607 whole entry): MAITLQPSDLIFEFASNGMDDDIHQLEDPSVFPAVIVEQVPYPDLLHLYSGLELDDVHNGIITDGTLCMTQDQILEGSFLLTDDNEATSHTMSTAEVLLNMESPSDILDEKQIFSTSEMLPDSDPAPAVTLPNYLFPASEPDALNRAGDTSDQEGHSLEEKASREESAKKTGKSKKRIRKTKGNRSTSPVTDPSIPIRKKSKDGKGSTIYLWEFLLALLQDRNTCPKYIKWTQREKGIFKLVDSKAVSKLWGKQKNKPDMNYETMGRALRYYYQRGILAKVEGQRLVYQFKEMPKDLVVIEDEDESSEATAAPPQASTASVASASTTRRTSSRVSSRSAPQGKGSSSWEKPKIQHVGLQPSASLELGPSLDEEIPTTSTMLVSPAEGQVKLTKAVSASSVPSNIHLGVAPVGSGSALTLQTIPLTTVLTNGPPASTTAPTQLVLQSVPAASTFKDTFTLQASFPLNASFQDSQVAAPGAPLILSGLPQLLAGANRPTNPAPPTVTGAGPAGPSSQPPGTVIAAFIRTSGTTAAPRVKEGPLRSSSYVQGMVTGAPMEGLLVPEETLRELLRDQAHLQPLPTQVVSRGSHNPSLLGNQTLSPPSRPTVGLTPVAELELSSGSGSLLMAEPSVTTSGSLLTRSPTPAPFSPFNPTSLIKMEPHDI
# Chain of ETV5 (P41161 whole entry): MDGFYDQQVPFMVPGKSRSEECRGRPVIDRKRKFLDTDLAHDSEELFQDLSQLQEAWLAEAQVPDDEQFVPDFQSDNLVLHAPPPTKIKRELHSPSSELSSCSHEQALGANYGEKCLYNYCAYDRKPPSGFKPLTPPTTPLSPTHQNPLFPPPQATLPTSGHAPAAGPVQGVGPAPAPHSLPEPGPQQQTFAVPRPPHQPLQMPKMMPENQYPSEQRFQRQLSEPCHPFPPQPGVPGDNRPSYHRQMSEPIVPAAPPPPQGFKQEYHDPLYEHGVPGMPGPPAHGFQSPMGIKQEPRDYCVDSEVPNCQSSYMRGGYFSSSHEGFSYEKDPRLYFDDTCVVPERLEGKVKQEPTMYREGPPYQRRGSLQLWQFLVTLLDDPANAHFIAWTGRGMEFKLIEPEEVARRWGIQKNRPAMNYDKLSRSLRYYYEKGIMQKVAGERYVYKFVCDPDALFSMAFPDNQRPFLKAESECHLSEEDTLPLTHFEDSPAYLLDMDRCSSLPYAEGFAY
# Chain of ETV1 (P50549 whole entry): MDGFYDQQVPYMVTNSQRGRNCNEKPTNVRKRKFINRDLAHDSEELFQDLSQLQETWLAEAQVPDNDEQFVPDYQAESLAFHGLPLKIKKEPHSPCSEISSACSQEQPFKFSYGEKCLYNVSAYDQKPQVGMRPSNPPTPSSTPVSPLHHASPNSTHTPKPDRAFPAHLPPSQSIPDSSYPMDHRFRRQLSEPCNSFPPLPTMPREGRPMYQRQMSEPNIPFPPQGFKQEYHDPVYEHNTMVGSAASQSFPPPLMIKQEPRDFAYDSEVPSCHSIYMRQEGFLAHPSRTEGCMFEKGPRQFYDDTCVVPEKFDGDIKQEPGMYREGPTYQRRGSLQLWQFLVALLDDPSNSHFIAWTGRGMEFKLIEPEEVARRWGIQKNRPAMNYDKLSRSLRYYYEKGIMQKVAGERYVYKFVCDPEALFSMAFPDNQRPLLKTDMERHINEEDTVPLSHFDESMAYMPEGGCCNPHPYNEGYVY
# Chain of CRX (O43186 whole entry): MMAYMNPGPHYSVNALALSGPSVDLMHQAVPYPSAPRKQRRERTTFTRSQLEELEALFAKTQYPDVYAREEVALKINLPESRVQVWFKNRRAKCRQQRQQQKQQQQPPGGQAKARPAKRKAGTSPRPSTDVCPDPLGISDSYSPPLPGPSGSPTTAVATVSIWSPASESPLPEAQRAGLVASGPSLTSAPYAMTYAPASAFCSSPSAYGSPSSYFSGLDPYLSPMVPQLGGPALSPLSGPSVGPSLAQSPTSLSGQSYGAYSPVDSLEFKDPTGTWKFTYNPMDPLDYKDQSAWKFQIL
# Chain of HSF1 (Q00613 whole entry): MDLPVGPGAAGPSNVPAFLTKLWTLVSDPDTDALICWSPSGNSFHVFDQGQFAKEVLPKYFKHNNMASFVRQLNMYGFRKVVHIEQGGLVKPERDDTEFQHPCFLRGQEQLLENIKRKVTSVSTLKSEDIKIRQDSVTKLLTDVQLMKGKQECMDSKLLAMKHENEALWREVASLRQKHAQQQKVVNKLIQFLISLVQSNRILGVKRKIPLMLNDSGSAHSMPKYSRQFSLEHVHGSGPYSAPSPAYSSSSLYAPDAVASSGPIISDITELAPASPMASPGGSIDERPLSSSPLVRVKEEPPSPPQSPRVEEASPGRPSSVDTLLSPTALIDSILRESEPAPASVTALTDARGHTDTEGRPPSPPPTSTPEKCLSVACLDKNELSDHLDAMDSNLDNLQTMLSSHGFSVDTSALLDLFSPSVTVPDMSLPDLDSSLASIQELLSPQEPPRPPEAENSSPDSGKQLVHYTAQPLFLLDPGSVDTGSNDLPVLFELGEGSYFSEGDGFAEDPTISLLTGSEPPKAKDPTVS
sequence,measurement,setting,value
CTTAAT,binding signal,FEV,"1.23 fold enrichment (6-mer frequency, TF over GST control)"
same,binding signal,ETV5,"1.27 fold enrichment (6-mer frequency, TF over GST control)"
same,binding signal,HSF1,"2.31 fold enrichment (6-mer frequency, TF over GST control)"
same,binding signal,SPIC,"1.32 fold enrichment (6-mer frequency, TF over GST control)"
same,binding signal,ELF4,"1.33 fold enrichment (6-mer frequency, TF over GST control)"
same,binding signal,ELK4,"1.22 fold enrichment (6-mer frequency, TF over GST control)"
same,binding signal,ETV2,"1.25 fold enrichment (6-mer frequency, TF over GST control)"
same,binding signal,ELF3,"1.35 fold enrichment (6-mer frequency, TF over GST control)"
same,binding signal,CRX,"3.69 fold enrichment (6-mer frequency, TF over GST control)"
same,binding signal,ETV1,"1.29 fold enrichment (6-mer frequency, TF over GST control)"
same,binding signal,ERF,"1.27 fold enrichment (6-mer frequency, TF over GST control)"
same,binding signal,ETV3L,"1.4 fold enrichment (6-mer frequency, TF over GST control)"
same,binding signal,ETS2,"1.37 fold enrichment (6-mer frequency, TF over GST control)"
same,binding signal,SPDEF,"1.25 fold enrichment (6-mer frequency, TF over GST control)"
same,binding signal,ETV7,"1.33 fold enrichment (6-mer frequency, TF over GST control)"
same,binding signal,ELF5,"1.25 fold enrichment (6-mer frequency, TF over GST control)"
same,binding signal,ETV3,"1.27 fold enrichment (6-mer frequency, TF over GST control)"
same,binding signal,ETV6,"1.25 fold enrichment (6-mer frequency, TF over GST control)"
